Screens deposited in PubChem by National Center for Advancing Translational Sciences (NCATS).
Shiga inhibitor: blocks Shiga toxin action in Vero cells; inhibition, % at 38.7 µM; Vero cells, Shiga toxin protein synthesis inhibition reporter; 290,000 compounds, 9.2% hits; AID 2315; in the data active means inhibition mostly above about 28%, no sharp cut-off; inactive means mostly below about 43%; further: 0% is about no effect
LmPK inhibitor: inhibitors of Leishmania mexicana pyruvate kinase | 290,000 compounds, 0.37% hits | purified LmPK, Kinase-Glo ATP luminescence, 1 h | Potency, µM (series often up to 57.5 µM), for the others: top-dose activity change, negative = inhibition, hits mostly inhibitors | Q27686; further: potency means the concentration at half of the fitted maximal effect; on the % scale 0 is the no-effect control and ±100 the full control effect
Target sequence (Q27686 whole entry, looked up): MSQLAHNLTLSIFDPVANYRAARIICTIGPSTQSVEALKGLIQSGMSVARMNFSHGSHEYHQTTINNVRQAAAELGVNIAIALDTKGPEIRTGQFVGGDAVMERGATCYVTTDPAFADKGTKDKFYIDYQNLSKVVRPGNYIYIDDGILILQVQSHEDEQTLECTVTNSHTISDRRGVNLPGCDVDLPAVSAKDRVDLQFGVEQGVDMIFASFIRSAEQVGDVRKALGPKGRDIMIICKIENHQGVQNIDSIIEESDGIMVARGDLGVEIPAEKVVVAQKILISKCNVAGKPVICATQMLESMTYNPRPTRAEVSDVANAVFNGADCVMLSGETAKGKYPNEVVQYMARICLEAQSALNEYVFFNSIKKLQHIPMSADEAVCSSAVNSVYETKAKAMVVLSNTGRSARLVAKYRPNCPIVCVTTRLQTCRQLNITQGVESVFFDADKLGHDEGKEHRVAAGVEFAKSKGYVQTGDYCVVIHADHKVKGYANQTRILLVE
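Purified LmPK (0.1 nM) with 0.5 mM PEP and 0.1 mM ADP in imidazole buffer pH 7.2 with MgCl2/KCl, 1 h at room temperature. ATP formed was read by luciferase luminescence and normalized to no-enzyme and uninhibited controls.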
FBPA Giardia inh: Giardia lamblia aldolase inhibition. 290,000 compounds, 0.71% hits. A8B2U2. Potency, µM (series often up to 59.6 µM), for the others: top-dose activity, negative = inhibition, usual class: inhibitors. AID 2451. purified Giardia FBPA; further: potency means the concentration at half of the fitted maximal effect; on the % scale 0 is the no-effect control and ±100 the full control effect; nearly all actives have a fitted effect of over 55% in size
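Giardia FBPA (40 nM reagent) was preincubated 10 min at RT with compound (up to 57.5 uM final), then substrate plus GAPDH/TPI/NAD/arsenate coupling system with diaphorase/resazurin was added; resorufin fluorescence (525/598 nm) was read after 20 min.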
Tb PYK inh: inhibitors of Trypanosoma brucei pyruvate kinase | Potency, µM (top dose mostly 76.8 µM), for inactives: at the highest dose activity, negative = inhibition, most hits filed as inhibitors | AID 624173 | TbPYK enzyme, Kinase-Glo Plus ATP luminescence, 45 min | 410,000 compounds, 0.12% hits; further: potency means the concentration at half of the fitted maximal effect; on the % scale 0 is the no-effect control and ±100 the full control effect; nearly all actives have a fitted effect of over 50% in size
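Readout: single end-point luminescence (Kinase-Glo Plus, 10 min). Reaction conditions were TbPYK/substrate plus 130 uM ADP, 45 min at RT, pH 7.2 TEA buffer. No-enzyme wells served as controls, and data were normalized before concentration-response fitting.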
CHX counter: affects cycloheximide protein synthesis inhibition readout, counter-screen; cell reporter, cycloheximide protein synthesis inhibition counterscreen; max response, %; 300,000 compounds, 12% hits; in the data active means max response mostly above about 13%, no sharp cut-off; inactive means mostly below about 14%; further: read at 38.3 µM for the half of the compounds with a filed dose; 0% is about no effect
Sm TGR block: blocks Schistosoma mansoni thioredoxin glutathione reductase; Q962Y6; purified TGR, DTNB reduction, TNB absorbance 405 nm; Potency, µM (titrated, usually from 114 µM), inactives show at the highest dose activity change, negative = inhibition, usual class: inhibitors; 360,000 compounds, 3% hits; AID 485364; further: potency means the concentration at half of the fitted maximal effect; on the % scale 0 is the no-effect control and ±100 the full control effect; nearly all actives have a fitted effect of over 60% in size
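TGR 20 nM + NADPH 100 uM (dispensed conc.), cpd preinc 15 min RT; start with NADPH (500 uM addition) then DTNB (15 mM addition). Kinetic TNB absorbance, 405 nm filter. Four-parameter Hill fit across titration.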
* marks the source's active call; other numbers are inactive results; ? = inconclusive; · = not tested or not shown; [ ] = another dose, or the depositor's remark. Shown is part of a subset that was picked to be rich in hits. Unless noted, the call rests on the fitted dose curve; in most records, active means well fitted curve in the direction sought with a large enough effect; inconclusive means small, poorly fitted or top-dose-only effect, or another doubt; inactive means no such curve, though single readings can be large; an effect the other way counts as inactive or inconclusive.

SMILES	Shiga inhibitor	LmPK inhibitor	FBPA Giardia inh	Tb PYK inh	CHX counter	Sm TGR block
CC(C)N(Cc1ccccc1)C(=O)C1CCCN(c2ncnc3onc(-c4ccc(F)cc4)c23)C1 (stereo not drawn)	·	·	·	-1%	·	-2%
Brc1ccc(-c2nc3ncccn3c2NC2CCCCC2)o1	-5	-3%	-4%	2%	-4	35µM*
CSc1cccc(NS(=O)(=O)c2ccc3[nH]cc(C(=O)N4CCCC4)c(=O)c3c2)c1	·	·	·	0%	·	11%
CCOc1ccc(C2=Nc3ccc(Br)cc3C(c3ccc(N4CCOCC4)cc3)=NN2)cc1	56*	-1%	-6%	1%	44*	-9%
CC(=O)Nc1ccccc1NC(=O)C/C(C)=N/NC(=O)c1ccc([N+](=O)[O-])c(Cl)c1	9	-1%	-5%	30%	12	-1%
O=C(CSc1nnc2scc(-c3ccccc3)n12)Nc1ccc2c(c1)OCCO2	-2	-1%	20%	0%	-1	2%
O=C(NCCc1ccccc1)c1ccccc1SCC(=O)N1CCCC1	97*	-1%	14%	6%	27*	-25%
CN(C)/C=C/C(=O)c1ccc([N+](=O)[O-])c(CS(=O)(=O)c2ccc(Cl)cc2)c1	-3	-5%	-1%	-6%	-5	-5%
O=C(/C=C/c1ccco1)Nc1ccc(-c2nc3ccccc3[nH]2)cc1	36	-4%	6%	1%	-3	-18%
COc1ccccc1/C=C1\CCCC2=C1Nc1nnnn1C2c1ccccc1OC (stereo not drawn)	8	-1%	-13%	-9%	-3	4µM*
Cc1cc(NS(=O)(=O)c2ccc(N3C(=O)C4C5C=CC(C5)C4C3=O)cc2)nc(C)n1 (stereo not drawn)	16	2%	2%	-15%	14*	2%
O=C(Nc1ccc(Cl)cn1)c1ccc(COc2ccccc2Br)o1	162*	7%	-4%	4%	61*	-30%
CC(=O)C1=C(O)C(=O)N(c2ccc(C)cc2)C1c1ccccn1 (stereo not drawn)	37*	3%	-12%	-15%	22*	-2%
CC(=O)N1CCCC(C)(C(=O)Nc2cccc(OC(C)C)c2)C1 (stereo not drawn)	·	·	·	4%	·	·
COc1ccccc1-c1nnc(-c2ccc(C)cc2)o1	·	·	·	-1%	·	·
COc1ccccc1COn1c(=O)c(-c2ccco2)[n+]([O-])c2ccccc21	14	0%	-13%	6%	3	14µM*
COc1ccc([N+](=O)[O-])cc1C(=O)Nc1ccc(Cc2ccncc2)cc1	30	2%	4%	1%	13*	6%
CC(C)c1ccc(S(=O)(=O)NCc2ccc3c(c2)CCN3C(=O)c2ccccc2)cc1	·	·	·	3%	·	-12%
COc1cccc(NC(=O)Cn2c(CCC(=O)O)ccc2-c2cccs2)c1	-17	1%	22%	0%	11	-20%
CC(C)CSc1nnc2c(n1)[nH]c1ccccc12	43	4%	4%	9%	32*	2%
CCOC(=O)c1c(C)[nH]c(C(=O)COC(=O)CNC(=O)c2ccccc2Cl)c1C	109*	5%	10%	0%	56*	-2%
CCCCCCCc1cc2c(cn1)C(=O)C(C)(OC(C)=O)C(O)=C2Cl (stereo not drawn)	·	·	-6%	·	·	·
Cc1cc(C(=O)OCC(=O)Nc2ccccc2C)c(C)o1	·	·	·	3%	·	-8%
COc1ccccc1NC(=O)CSc1nc(-c2cccc(Cl)c2)nc2c1Cc1c(CO)cnc(C)c1O2	·	·	·	1%	·	20µM*
O=C(NC(Cc1ccccc1)C(=O)N1CCCCC1)c1ccccc1 (stereo not drawn)	·	·	·	2%	·	-1%
SMILES	Shiga inhibitor	LmPK inhibitor	FBPA Giardia inh	Tb PYK inh	CHX counter	Sm TGR block
CNC(=O)N/N=C(\N)c1ccccn1	37	-4%	?	0%	19*	12%
Nc1nonc1-c1noc(-c2ccccc2Br)n1	38*	-10%	-1%	-1%	30*	-10%
CCOc1ccc(CNC(=O)C2CCN(C(=O)c3sccc3-n3cccc3)CC2)cc1	·	·	·	-4%	·	8%
Cc1ccc(CCNC(=O)c2c(C)oc3ncn(CC(C)C)c(=O)c23)cc1	·	·	·	0%	·	7%
COc1ccc(/C(N)=N/OC(=O)CCC2CCCC2)cc1OC	58*	2%	5%	-13%	23*	-5%
CN(C)c1ccc(C=Cc2cnccn2)cc1	·	·	·	-10%	·	·
CCn1cc(C(=O)NCc2ccccc2)c(=O)c2cc(S(=O)(=O)N3CCOCC3)ccc21	·	·	·	-9%	·	-13%
CCOC(=O)COc1nc(-c2ccc(C)cc2)cc(-c2ccco2)c1C#N	16	-1%	-6%	-2%	6	-2%
C=CCn1c(SCC(=O)N(C)C)nc2sc3c(c2c1=O)CCC3	-22	8%	4%	1%	-3	1%
CC(=O)Cn1cnc2sc(-c3ccccc3)cc2c1=O	36*	1%	8%	2%	39*	2%
O=C(CC(Nc1ccc(F)cc1)C(=O)OCC(=O)c1cccs1)c1ccccc1 (stereo not drawn)	24	1%	-1%	4%	16*	8.9µM*
COCCNc1oc(/C=C/c2ccc(F)cc2)nc1S(=O)(=O)c1ccccc1	8	0%	4%	-19%	16	32µM*
COc1ncccc1C(=O)N1CCCC(N2CCN(c3cccc(Cl)c3)CC2)C1 (stereo not drawn)	-4	0%	·	-5%	9	?
CC(=O)NCc1nc2cccnc2n1Cc1ccccc1	·	·	·	-7%	·	4%
COc1ccc(N2CCN(C(=O)COC(=O)COc3cc(C)cc(C)c3)CC2)cc1	·	·	·	-1%	·	-5%
O=C(NN1C(=O)c2ccccc2C1=O)C1C2CCCCC21 (stereo not drawn)	8	6%	0%	-3%	11*	-1%
COc1ccc(C2(C)CC(C)(C)Nc3ccccc32)cc1 (stereo not drawn)	·	9%	-12%	-18%	0	-29%
N=C1/C(=C\c2coc3ccccc3c2=O)C(=O)N=C2SC(c3ccncc3)=NN12	-4	-4%	1%	-23%	-2	0%
NS(=O)(=O)c1ccc(NC(=O)c2csnn2)cc1	·	·	·	-17%	·	-1%
COc1cccc(CNC(=O)CSc2ncc(S(=O)(=O)c3ccc(C)c(Cl)c3)c(=O)[nH]2)c1	·	·	·	0%	·	2%
COc1ccc(N=Nc2c(N)n[nH]c2N)cc1	45*	3%	5%	-1%	27*	-18%
COc1cccc(C(=O)Nc2sc3c(c2C#N)CCN(C(C)=O)C3)c1	47	4%[11.5 µM]	?	-8%	25*	0%
COc1cccc(CNC(=O)CCc2c(C)nn(-c3ccc(N4CCOCC4)nn3)c2C)c1	·	·	·	-3%	·	-2%
Cc1ccc(N2C(=O)/C(=C/c3ccc(CN(CCC#N)S(C)(=O)=O)o3)C(=O)NC2=S)cc1C	15	3%	?	·	-3	3.2µM*
